# This excerpt belongs to a sample that is enriched for the strongest signals.
# Legend:
# Assay in all cases: glycan array binding signal (z-score within array); higher = stronger binding
# [1] = tested on: Man(b1-4)GlcNAc; settings: glycan notation: IUPAC condensed, linker removed
# Procedure, shortened: (§1)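 Arrays were curated from the Consortium for Functional Glycomics database, 3228 in total, and kept only where the protein sequence was available. Binding is expressed as a within-array Z-score. This score was averaged across arrays of the same protein sequence at different concentrations or buffers and across linkers, and negative values can be read as non-binding.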
# [2] = tested on: Man(a1-2)Man(a1-3)[Man(a1-2)Man(a1-6)]Man; settings: glycan notation: IUPAC condensed, linker removed
# Procedure, shortened: as §1
# [3] = tested on: Man(a1-3)[Man(a1-6)]Man(a1-6)[Man(a1-3)]Man; settings: glycan notation: IUPAC condensed, linker removed
# Procedure, shortened: as §1
# [4] = tested on: Man(a1-3)[Man(a1-6)]Man(b1-4)GlcNAc(b1-4)[Fuc(a1-6)]GlcNAc; settings: glycan notation: IUPAC condensed, linker removed
# Procedure, shortened: as §1
# [5] = tested on: Neu5Ac(a2-3)Gal(b1-3)GalNAc; settings: glycan notation: IUPAC condensed, linker removed
# Procedure, shortened: as §1
# [6] = tested on: Neu5Ac(a2-3)Gal(b1-3)GlcNAc(b1-2)Man(a1-3)[Neu5Ac(a2-3)Gal(b1-3)GlcNAc(b1-2)Man(a1-6)]Man(b1-4)GlcNAc(b1-4)GlcNAc; settings: glycan notation: IUPAC condensed, linker removed; mutation: R125K
# Procedure, shortened: as §1
# [7] = tested on: Neu5Ac(a2-3)Gal(b1-3)GalNAc(b1-3)Gal(a1-4)Gal(b1-4)Glc; settings: glycan notation: IUPAC condensed, linker removed
# Procedure, shortened: as §1
# [8] = tested on: Neu5Ac(a2-3)Gal(b1-3)GalNAc6S; settings: glycan notation: IUPAC condensed, linker removed
# Procedure, shortened: as §1
# [9] = tested on: Neu5Ac(a2-3)Gal(b1-3)GlcNAc(b1-2)Man(a1-3)[GlcNAc(b1-4)][Neu5Ac(a2-3)Gal(b1-3)GlcNAc(b1-2)Man(a1-6)]Man(b1-4)GlcNAc(b1-4)GlcNAc; settings: glycan notation: IUPAC condensed, linker removed
# Procedure, shortened: as §1
# [10] = tested on: Man(a1-2)Man(a1-6)[Man(a1-3)]Man(a1-6)[Man(a1-2)Man(a1-2)Man(a1-3)]Man; settings: glycan notation: IUPAC condensed, linker removed
# Procedure, shortened: as §1
# [11] = tested on: Man(a1-3)[Man(a1-6)]Man(a1-6)[Man(a1-2)Man(a1-3)]Man(b1-4)GlcNAc(b1-4)GlcNAc; settings: glycan notation: IUPAC condensed, linker removed
# Procedure, shortened: as §1
# [12] = tested on: Neu5Ac(a2-3)Gal(b1-3)GalNAc(b1-3)Gal(b1-4)GlcNAc; settings: glycan notation: IUPAC condensed, linker removed
# Procedure, shortened: as §1
# [13] = tested on: Man(a1-3)[Man(a1-6)]Man(a1-6)[Man(a1-3)]Man(b1-4)GlcNAc(b1-4)GlcNAc; settings: glycan notation: IUPAC condensed, linker removed
# Procedure, shortened: as §1
# [14] = tested on: Man(a1-2)Man(a1-3)[Man(a1-2)Man(a1-6)]Man(a1-6)[Man(a1-3)[Man(a1-6)]Man(a1-6)]Man(b1-4)GlcNAc(b1-4)GlcNAc; settings: glycan notation: IUPAC condensed, linker removed
# Procedure, shortened: as §1
# [15] = tested on: Man(a1-6)Man; settings: glycan notation: IUPAC condensed, linker removed
# Procedure, shortened: as §1
# [16] = tested on: Man(a1-3)[Man(a1-6)]Man; settings: glycan notation: IUPAC condensed, linker removed
# Procedure, shortened: as §1
# [17] = tested on: Man(a1-2)Man(a1-3)[Man(a1-6)]Man(a1-6)[Man(a1-2)Man(a1-3)]Man(b1-4)GlcNAc(b1-4)GlcNAc; settings: glycan notation: IUPAC condensed, linker removed
# Procedure, shortened: as §1
# [18] = tested on: Man(a1-2)Man(a1-6)[Man(a1-3)]Man(a1-6)[Man(a1-2)Man(a1-2)Man(a1-3)]Man(b1-4)GlcNAc(b1-4)GlcNAc; settings: glycan notation: IUPAC condensed, linker removed
# Procedure, shortened: as §1
# [19] = tested on: Neu5Ac(a2-3)Gal(b1-3)GalNAc(b1-4)[Neu5Ac(a2-3)]Gal(b1-4)Glc; settings: glycan notation: IUPAC condensed, linker removed
# Procedure, shortened: as §1
# [20] = tested on: Neu5Ac(a2-3)Gal(b1-3)GalNAc(b1-4)[Neu5Ac(a2-8)Neu5Ac(a2-3)]Gal(b1-4)Glc; settings: glycan notation: IUPAC condensed, linker removed
# Procedure, shortened: as §1
# Neurocan (Homo sapiens), O14594, sequence (O14594 other isoform, or with tags, fused parts or gaps): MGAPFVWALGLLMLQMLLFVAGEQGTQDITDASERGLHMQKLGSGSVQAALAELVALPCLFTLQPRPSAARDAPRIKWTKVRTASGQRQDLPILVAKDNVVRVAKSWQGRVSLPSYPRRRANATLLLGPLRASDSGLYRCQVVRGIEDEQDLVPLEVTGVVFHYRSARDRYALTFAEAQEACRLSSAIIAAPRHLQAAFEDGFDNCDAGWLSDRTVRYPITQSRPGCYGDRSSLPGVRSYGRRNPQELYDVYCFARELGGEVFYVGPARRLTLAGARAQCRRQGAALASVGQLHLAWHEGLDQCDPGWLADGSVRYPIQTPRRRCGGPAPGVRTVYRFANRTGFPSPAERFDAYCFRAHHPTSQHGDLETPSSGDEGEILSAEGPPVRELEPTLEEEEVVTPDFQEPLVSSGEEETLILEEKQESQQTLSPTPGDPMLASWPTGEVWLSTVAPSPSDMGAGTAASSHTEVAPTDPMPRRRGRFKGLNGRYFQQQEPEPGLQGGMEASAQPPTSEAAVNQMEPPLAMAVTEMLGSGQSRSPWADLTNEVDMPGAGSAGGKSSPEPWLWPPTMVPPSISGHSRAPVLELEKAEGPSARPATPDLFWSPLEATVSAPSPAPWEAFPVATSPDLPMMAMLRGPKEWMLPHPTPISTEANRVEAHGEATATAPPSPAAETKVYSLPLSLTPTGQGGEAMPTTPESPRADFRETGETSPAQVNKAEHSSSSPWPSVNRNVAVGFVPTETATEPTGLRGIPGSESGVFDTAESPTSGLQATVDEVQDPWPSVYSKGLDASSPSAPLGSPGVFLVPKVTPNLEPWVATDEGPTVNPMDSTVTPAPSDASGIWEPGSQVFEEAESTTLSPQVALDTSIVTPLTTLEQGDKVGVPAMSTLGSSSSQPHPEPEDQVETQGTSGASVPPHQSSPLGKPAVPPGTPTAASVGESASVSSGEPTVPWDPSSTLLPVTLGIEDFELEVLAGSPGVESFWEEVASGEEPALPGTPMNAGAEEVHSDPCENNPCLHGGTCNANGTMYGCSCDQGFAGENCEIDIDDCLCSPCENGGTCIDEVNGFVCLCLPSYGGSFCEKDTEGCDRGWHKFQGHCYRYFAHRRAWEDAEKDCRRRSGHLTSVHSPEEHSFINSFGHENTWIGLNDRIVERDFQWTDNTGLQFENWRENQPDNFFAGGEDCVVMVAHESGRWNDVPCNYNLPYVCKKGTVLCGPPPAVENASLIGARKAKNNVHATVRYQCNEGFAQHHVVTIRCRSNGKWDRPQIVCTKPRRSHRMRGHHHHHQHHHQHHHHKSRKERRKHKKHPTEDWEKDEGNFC
# Avaren (Actinomycete K97), sequence (chain, as listed by the source): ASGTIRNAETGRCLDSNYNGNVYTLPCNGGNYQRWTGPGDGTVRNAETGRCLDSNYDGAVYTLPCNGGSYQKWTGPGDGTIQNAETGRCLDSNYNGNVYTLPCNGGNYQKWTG
# Aggrecan (Rattus norvegicus), NP_071526, sequence (chain, as listed by the source): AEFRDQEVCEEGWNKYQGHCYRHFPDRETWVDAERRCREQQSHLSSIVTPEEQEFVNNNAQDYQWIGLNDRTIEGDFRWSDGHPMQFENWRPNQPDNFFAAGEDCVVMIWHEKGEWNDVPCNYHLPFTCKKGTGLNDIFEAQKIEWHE
# 6RG (Lolium perenne), B9U140, sequence (B9U140 entry or part of it): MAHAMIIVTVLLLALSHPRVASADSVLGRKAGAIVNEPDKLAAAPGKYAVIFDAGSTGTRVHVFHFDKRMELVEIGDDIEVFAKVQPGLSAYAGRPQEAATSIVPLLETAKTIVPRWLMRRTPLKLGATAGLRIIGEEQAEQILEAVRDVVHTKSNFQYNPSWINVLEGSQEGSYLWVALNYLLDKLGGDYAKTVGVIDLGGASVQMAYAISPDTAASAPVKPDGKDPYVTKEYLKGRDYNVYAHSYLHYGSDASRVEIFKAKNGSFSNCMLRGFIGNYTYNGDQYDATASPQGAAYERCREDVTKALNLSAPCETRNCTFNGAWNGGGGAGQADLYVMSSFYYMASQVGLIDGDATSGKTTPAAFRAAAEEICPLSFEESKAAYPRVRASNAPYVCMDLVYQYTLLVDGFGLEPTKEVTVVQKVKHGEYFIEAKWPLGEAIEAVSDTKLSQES
# C3b (Homo sapiens), P01024, sequence (P01024 23-667): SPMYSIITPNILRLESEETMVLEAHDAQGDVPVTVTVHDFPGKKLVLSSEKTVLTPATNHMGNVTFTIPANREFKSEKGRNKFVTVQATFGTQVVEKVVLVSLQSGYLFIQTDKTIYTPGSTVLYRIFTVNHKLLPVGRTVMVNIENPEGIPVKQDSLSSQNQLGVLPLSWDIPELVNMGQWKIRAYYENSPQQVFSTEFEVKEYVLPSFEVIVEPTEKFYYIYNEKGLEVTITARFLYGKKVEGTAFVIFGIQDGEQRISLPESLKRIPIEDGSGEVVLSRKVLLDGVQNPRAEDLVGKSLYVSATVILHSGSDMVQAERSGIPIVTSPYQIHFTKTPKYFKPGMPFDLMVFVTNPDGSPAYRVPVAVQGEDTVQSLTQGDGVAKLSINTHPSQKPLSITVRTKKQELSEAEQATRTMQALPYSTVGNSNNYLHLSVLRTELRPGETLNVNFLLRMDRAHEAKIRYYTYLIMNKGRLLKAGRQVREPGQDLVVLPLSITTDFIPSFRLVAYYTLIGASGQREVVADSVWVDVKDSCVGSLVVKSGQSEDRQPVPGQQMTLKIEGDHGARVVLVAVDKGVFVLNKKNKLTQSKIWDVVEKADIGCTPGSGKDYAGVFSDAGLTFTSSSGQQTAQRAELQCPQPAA
# wLAT-1A (Homo sapiens), Q01650, sequence (Q01650 whole entry): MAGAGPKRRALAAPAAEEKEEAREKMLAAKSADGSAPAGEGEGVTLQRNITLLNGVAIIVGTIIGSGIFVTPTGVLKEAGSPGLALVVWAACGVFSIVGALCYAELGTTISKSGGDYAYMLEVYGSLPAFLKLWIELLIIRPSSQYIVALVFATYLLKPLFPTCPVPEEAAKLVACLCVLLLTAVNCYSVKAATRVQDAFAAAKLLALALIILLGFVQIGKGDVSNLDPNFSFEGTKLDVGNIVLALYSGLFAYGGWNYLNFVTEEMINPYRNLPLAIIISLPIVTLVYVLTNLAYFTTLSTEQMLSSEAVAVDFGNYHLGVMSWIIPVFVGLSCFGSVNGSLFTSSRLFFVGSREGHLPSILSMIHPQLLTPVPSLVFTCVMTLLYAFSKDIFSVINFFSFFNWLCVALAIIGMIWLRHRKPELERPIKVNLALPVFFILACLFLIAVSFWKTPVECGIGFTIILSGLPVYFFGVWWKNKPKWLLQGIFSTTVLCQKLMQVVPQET
# CHT (Homo sapiens), sequence (chain, as listed by the source): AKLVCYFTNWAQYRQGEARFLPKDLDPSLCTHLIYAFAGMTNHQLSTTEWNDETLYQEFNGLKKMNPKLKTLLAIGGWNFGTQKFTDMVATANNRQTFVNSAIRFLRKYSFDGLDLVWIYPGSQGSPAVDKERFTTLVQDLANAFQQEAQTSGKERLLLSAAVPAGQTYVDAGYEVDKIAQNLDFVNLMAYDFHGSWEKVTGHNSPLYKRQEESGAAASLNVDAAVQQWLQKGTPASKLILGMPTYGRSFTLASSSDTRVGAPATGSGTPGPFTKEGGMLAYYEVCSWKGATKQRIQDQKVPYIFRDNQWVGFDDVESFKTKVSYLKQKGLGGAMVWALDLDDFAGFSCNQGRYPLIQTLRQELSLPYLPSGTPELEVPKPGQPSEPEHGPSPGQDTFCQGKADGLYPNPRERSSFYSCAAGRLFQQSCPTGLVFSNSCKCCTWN
# PILRb (Mus musculus), Q2YSF2, sequence (Q2YSF2 entry or part of it): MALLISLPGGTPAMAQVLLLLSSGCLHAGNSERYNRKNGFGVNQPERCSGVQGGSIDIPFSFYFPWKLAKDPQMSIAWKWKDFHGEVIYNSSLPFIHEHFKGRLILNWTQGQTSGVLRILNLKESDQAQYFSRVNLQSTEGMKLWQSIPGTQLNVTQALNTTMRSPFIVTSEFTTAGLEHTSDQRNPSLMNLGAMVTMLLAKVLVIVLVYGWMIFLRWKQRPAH
# 6RG (Lolium perenne), sequence (chain, as listed by the source): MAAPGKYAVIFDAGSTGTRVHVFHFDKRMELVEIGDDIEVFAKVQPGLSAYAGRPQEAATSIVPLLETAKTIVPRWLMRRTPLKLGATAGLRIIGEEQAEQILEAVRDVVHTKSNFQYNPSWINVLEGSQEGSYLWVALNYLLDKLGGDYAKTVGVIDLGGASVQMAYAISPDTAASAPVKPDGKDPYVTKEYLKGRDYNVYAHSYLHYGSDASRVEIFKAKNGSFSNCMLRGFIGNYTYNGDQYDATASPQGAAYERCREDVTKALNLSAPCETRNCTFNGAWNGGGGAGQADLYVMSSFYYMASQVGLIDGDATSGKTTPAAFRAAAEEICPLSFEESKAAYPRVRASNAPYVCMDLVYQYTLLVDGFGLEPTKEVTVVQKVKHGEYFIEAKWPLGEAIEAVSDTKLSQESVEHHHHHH
substance,measurement,setting,value
"PILRb (Mus musculus), Q2YSF2",glycan array binding signal (z-score),[1],-0.166
"Siglec-8 (Homo sapiens), Q9NYZ4",glycan array binding signal (z-score),[2],-0.204
same,glycan array binding signal (z-score),[3],0.131
same,glycan array binding signal (z-score),[3]; mutation: R125K,-0.227
same,glycan array binding signal (z-score),[4],-0.07
same,glycan array binding signal (z-score),[5]; mutation: R125K,4.65
same,glycan array binding signal (z-score),[6],1.23
"Neurocan (Homo sapiens), O14594",glycan array binding signal (z-score),[2],-0.053
same,glycan array binding signal (z-score),[3],-0.722
same,glycan array binding signal (z-score),[7],0.009
6RG (Lolium perenne),glycan array binding signal (z-score),[8],-0.326
MpAFP RI GFP (Marinomonas primoryensis),glycan array binding signal (z-score),[9],-0.323
"C3b (Homo sapiens), P01024",glycan array binding signal (z-score),[10],-0.764
same,glycan array binding signal (z-score),[5],-0.754
"Aggrecan (Rattus norvegicus), NP_071526",glycan array binding signal (z-score),[11],1.14
same,glycan array binding signal (z-score),[1],-0.071
same,glycan array binding signal (z-score),[12],-0.071
"6RG (Lolium perenne), B9U140",glycan array binding signal (z-score),[2],-0.266
same,glycan array binding signal (z-score),[13],-0.359
"HARE (Homo sapiens), Q8WWQ8",glycan array binding signal (z-score),[14],2.39
"wLAT-1A (Homo sapiens), Q01650",glycan array binding signal (z-score),[15],0.732
same,glycan array binding signal (z-score),[1],0.584
CHT (Homo sapiens),glycan array binding signal (z-score),"[16]; mutation: D138V, E140I",-0.149
Avaren (Actinomycete K97),glycan array binding signal (z-score),[2],3.5
same,glycan array binding signal (z-score),[17],1.08
same,glycan array binding signal (z-score),[18],13.4
same,glycan array binding signal (z-score),[10],6.02
same,glycan array binding signal (z-score),[11],-0.014
same,glycan array binding signal (z-score),[13],-0.113
same,glycan array binding signal (z-score),[16],-0.106
same,glycan array binding signal (z-score),[19],-0.124
same,glycan array binding signal (z-score),[20],-0.128

# — the supplement of paper PMC8728848
